{
  "source": "PubChem BioAssay (Tox21)",
  "note": "Records with an inconclusive call do not appear. Values without a mark were called inactive. The call rests on the fitted dose curve; in most records, active means well fitted inhibition curve with a large enough effect in the signal ratio in the repeat runs (not every such curve was filed as active); inconclusive means weak or mixed curves, or effect the other way; inactive means no such curve, though single readings can be large or run the other way; the % refers to the signal ratio. On the % scale 0 is the no-effect control and ±100 the full control effect.",
  "data": [
    {"molecular_target": "Vitamin D3 receptor (Homo sapiens) (UniProt P11473)", "sequence (P11473 whole entry, looked up)": "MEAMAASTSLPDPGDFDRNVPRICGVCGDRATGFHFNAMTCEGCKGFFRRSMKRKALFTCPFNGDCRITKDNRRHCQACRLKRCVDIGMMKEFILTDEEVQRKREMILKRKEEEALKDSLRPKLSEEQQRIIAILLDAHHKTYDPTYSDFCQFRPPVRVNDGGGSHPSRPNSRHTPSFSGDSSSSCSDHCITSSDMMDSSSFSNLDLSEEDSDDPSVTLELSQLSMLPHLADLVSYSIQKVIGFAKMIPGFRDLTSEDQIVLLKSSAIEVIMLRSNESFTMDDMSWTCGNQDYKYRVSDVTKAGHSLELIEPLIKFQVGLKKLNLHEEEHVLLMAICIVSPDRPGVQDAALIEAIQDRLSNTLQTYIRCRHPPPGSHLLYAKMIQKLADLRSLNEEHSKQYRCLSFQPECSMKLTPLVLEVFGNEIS", "experiment": "qHTS assay to identify small molecule antagonists of the vitamin D receptor (VDR) signaling pathway (AID 743223)", "conditions": "VDR-UAS-bla HEK293T, beta-lactamase FRET ratio, 16 h; series mostly up to 61 µM; activity change, negative = inhibition: at the top concentration", "how_it_was_run": "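Beta-lactamase activity in VDR-bla cells is measured by FRET substrate fluorescence (2 h, room temperature) after cells spend 16 h at 37C with test compound and 3 nM final 1alpha,25-dihydroxyvitamin D3.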", "values": [
      {"smiles": "CC1CC(O)CC(C)(C)C1", "note": "(centres undefined)", "activity change, negative = inhibition": "-6.04%"},
      {"smiles": "Cc1ccnc2ccccc12", "activity change, negative = inhibition": "-13.7%"},
      {"smiles": "Nc1nccs1", "activity change, negative = inhibition": "2.77%"},
      {"smiles": "CC1CN(c2cc3c(cc2F)c(=O)c(C(=O)O)cn3-c2ccc(F)cc2F)CCN1", "note": "(centres undefined)", "activity change, negative = inhibition": "0.481% [at 6.95 µM]"},
      {"smiles": "CCCOC(=O)c1ccc(N)cc1", "activity change, negative = inhibition": "-7.46%"},
      {"smiles": "O=Cc1c(Cl)cccc1Cl", "activity change, negative = inhibition": "20.9% [at 78.8 µM]"},
      {"smiles": "C/C(=N/NC(=O)c1ccncc1)C(=O)O", "activity change, negative = inhibition": "10.2%"},
      {"smiles": "OCCSc1ccccc1", "activity change, negative = inhibition": "1.42%"},
      {"smiles": "CCOC(=O)c1ccccc1OC", "activity change, negative = inhibition": "-2.18%"},
      {"smiles": "Nc1ccc(Cl)cc1[N+](=O)[O-]", "activity change, negative = inhibition": "-3.79%"},
      {"smiles": "C=CC(C)(O)CCCC(C)CCCC(C)CCCC(C)C", "note": "(centres undefined)", "activity change, negative = inhibition": "0.923%"},
      {"smiles": "CCC(C)=O", "activity change, negative = inhibition": "9.67%"},
      {"smiles": "NC(=O)N(O)[C@@H]1C=C[C@H](Oc2cccc(Oc3ccc(F)cc3)c2)C1", "activity change, negative = inhibition": "-2.23%"},
      {"smiles": "CC(COc1ccc(C(C)(C)C)cc1)OS(=O)OCCCl", "note": "(centres undefined)", "activity change, negative = inhibition": "-3.05% [at 78.8 µM]"},
      {"smiles": "O=C(O)Cc1ccc(-c2ccccc2)cc1", "activity change, negative = inhibition": "6.27%"},
      {"smiles": "CCC(C(=O)OCCN(CC)CC)c1ccccc1", "note": "(centres undefined)", "activity change, negative = inhibition": "12.1%"},
      {"smiles": "C[C@@H]1C[C@H]2[C@@H]3CCC4=CC(=O)C=C[C@]4(C)[C@@]3(F)[C@@H](O)C[C@]2(C)[C@H]1C(=O)CO", "activity change, negative = inhibition": "5.89%"},
      {"smiles": "CC(C)CCCCCCOC(=O)CCCCC(=O)OCCCCCCC(C)C", "activity change, negative = inhibition": "9.98%"},
      {"smiles": "COC(OC)(C(=O)c1ccccc1)c1ccccc1", "activity change, negative = inhibition": "14%"},
      {"smiles": "C=CCNc1nc(NCC=C)nc(N2CCN(C(c3ccc(F)cc3)c3ccc(F)cc3)CC2)n1", "activity change, negative = inhibition": "-0.76%"},
      {"smiles": "Cc1nc2ccccn2c(=O)c1CCN1CCC(C(=O)c2ccc(F)cc2)CC1", "activity change, negative = inhibition": "3.91%"},
      {"smiles": "Cc1ccc(/C=N/n2c(-c3ccccc3)csc2=S)cc1", "activity change, negative = inhibition": "-0.267%"},
      {"smiles": "COc1cc2[nH]c(=O)[nH]c(=O)c2cc1OC", "activity change, negative = inhibition": "13.7%"},
      {"smiles": "CCCC(=O)O[C@]1(C(=O)COC(=O)CC)CC[C@H]2[C@@H]3CCC4=CC(=O)CC[C@]4(C)[C@H]3[C@@H](O)C[C@@]21C", "activity change, negative = inhibition": "-5.82% [at 28.5 µM]"}
    ]}
  ]
}
